Out of some 39,000 compounds screened, about 3,300 (8.5%) were called active. The sample holds actives, similar compounds and a random draw of the others, so the mix is not that of the screen.
Test system: HepG2
Test: cytotoxicity call (relative viability < 0.9)
Conditions: 10 µM

Row | Structure (SMILES) | cytotoxicity call
1 | [N-]=[N+]=Nc1ccccc1C[C@@]1(C(=O)N2CCCCC2)N=C(c2ccc(OCCCO)cc2)O[C@@H]1c1ccccc1 | inactive
2 | C[C@H](CO)N1C[C@H](C)[C@@H](CN(C)C(=O)Nc2cccc3ccccc23)Oc2ccc(NC(=O)Cc3ccccc3)cc2CC1=O | inactive
3 | COC1C=CC23c4cc5c(cc4CN(CC2O)C3C1)OCO5 (stereo not drawn) | inactive
4 | C=CCN1C(=O)[C@]2(O[C@H](CCO)[C@@H]([Si](C)(C)c3ccc(OC)cc3)[C@@H]2C)c2cc(NC(=O)[C@H](C)O)ccc21 | inactive
5 | C[C@H]1CN([C@@H](C)CO)C(=O)c2cc(NC(=O)Nc3ccc(C(F)(F)F)cc3)ccc2O[C@@H]1CN(C)CC1CCCCC1 | inactive
6 | C[C@@H]1CN([C@H](C)CO)C(=O)c2cc(NC(=O)Nc3ccc(C(F)(F)F)cc3)ccc2O[C@@H]1CN(C)C(=O)Nc1ccc(F)cc1 | active
7 | COc1ccc(CN(C)C[C@@H]2Oc3c(NS(=O)(=O)c4cn(C)cn4)cccc3C(=O)N([C@H](C)CO)C[C@H]2C)cc1 | inactive
8 | C[C@@H]1CCCCO[C@@H](CN(C)C(=O)Nc2ccc(C(F)(F)F)cc2)[C@H](C)CN([C@H](C)CO)C(=O)c2cc(NS(C)(=O)=O)ccc2O1 | inactive
9 | O=C1N[C@H](Cc2c[nH]c3ccccc23)COC(=O)[C@H](Cc2ccc(F)cc2)CC=CC[C@@H]1CC(=O)N(CCO)Cc1ccccc1 | inactive
10 | C[C@@H]1CN([C@H](C)CO)C(=O)Cc2cc(NC(=O)Nc3cccc4ccccc34)ccc2O[C@@H]1CN(C)Cc1ccc(C(=O)Nc2ccccc2N)cc1 | inactive
11 | COc1ccc(S(=O)(=O)Nc2cccc3c2O[C@H](CN(C)S(=O)(=O)c2ccc(OC)cc2)[C@H](C)CN([C@H](C)CO)C3=O)cc1 | inactive
12 | COc1ccc(NC(=O)Nc2ccc3c(c2)C(=O)N([C@@H](C)CO)C[C@@H](C)[C@@H](CN(C)Cc2ccncc2)OCCCC[C@@H](C)O3)cc1 | inactive
13 | Cc1ccc(S(=O)(=O)N(C)C[C@@H]2Oc3ccc(NC(=O)Nc4ccc(C(F)(F)F)cc4)cc3C(=O)N([C@H](C)CO)C[C@@H]2C)cc1 | active
14 | COc1ccccc1C#Cc1ccc2c(c1)O[C@H](CN(C)Cc1cccnc1)[C@@H](C)CN([C@@H](C)CO)S2(=O)=O | inactive
15 | CON=C(C(=O)NC1C(=O)N2C(C(=O)[O-])=C(CSc3nc(=O)c([O-])nn3C)CSC12)c1csc(N)n1.O.O.O.[Na+].[Na+] (stereo not drawn) | inactive
16 | C[C@@H]1CN([C@H](C)CO)C(=O)c2cc(C#Cc3ccccc3)cnc2O[C@H]1CN(C)S(=O)(=O)c1ccccc1F | inactive
17 | COc1ccc(NC(=O)Nc2ccc3c(c2)[C@H]2C[C@H](CC(=O)N4CCN(C)CC4)O[C@@H](CO)[C@H]2O3)cc1 | inactive
18 | COc1ccccc1-c1cnc2c(c1)C(=O)N([C@H](C)CO)C[C@H](C)[C@H](CN(C)C(=O)c1cccnc1)O2 | inactive
19 | COc1cc2nccc(Oc3ccc(NC(=O)c4cn(C(C)C)c(=O)n(-c5ccc(F)cc5)c4=O)cc3F)c2cc1OC | active
20 | C[C@@H]1CCCCO[C@@H](CN(C)S(=O)(=O)c2ccc(Cl)cc2)[C@@H](C)CN([C@H](C)CO)C(=O)c2cc(NS(=O)(=O)c3ccccc3)ccc2O1 | inactive
21 | C[C@H](CO)N1C[C@H](C)[C@H](CN(C)Cc2ccc(C(F)(F)F)cc2)OCCCC[C@H](C)Oc2ccc(NS(=O)(=O)c3ccc(Cl)cc3)cc2C1=O | active
22 | Cc1noc(C)c1NC(=O)N(C)C[C@H]1OCCCC[C@H](C)Oc2ccc(NC(=O)CCC(F)(F)F)cc2C(=O)N([C@@H](C)CO)C[C@H]1C | inactive

Row | Structure (SMILES) | cytotoxicity call
23 | C=CCC[C@@H](Cc1ccc(F)cc1)C(=O)OC[C@@H](Cc1ccccc1)NC(=O)[C@H](CC=C)CC(=O)N(CCO)Cc1ccccc1 | inactive
24 | COc1ccc(CN(C)C[C@@H]2Oc3ccc(NC(=O)Nc4cccc5ccccc45)cc3C(=O)N([C@@H](C)CO)C[C@@H]2C)cc1 | inactive
25 | COc1ccc(C#Cc2ccc3c(c2)[C@]2(C(=O)N3)[C@H](C(N)=O)[C@H]3C(=O)O[C@H](c4ccccc4)[C@H](c4ccccc4)N3[C@@H]2c2ccccc2OCCO)cc1 | active
26 | C[C@H](CO)N1C[C@H](C)[C@@H](CN(C)S(=O)(=O)c2ccc(Cl)cc2)Oc2ccc(NC(=O)Nc3ccc(C(F)(F)F)cc3)cc2CC1=O | active
27 | C=C1c2cccc(O)c2C(=O)[C@@H]2C(=O)[C@]3(O)C(=O)[C@@H](C(N)=O)C(=O)[C@@H](N(C)C)[C@@H]3[C@@H](O)[C@H]12 | inactive
28 | CC(C)NCC(O)COc1cccc2[nH]ccc12 (stereo not drawn) | inactive
29 | C=CCOC(=O)[C@H]1[C@@H]2C(=O)O[C@@H](c3ccccc3)[C@@H](c3ccccc3)N2[C@@H](c2ccc(OCCOC(=O)[C@@H]3C[C@@H]4C(=O)NCC(=O)N4[C@@H]3c3cccc(OCCO)c3)cc2)[C@]12C(=O)Nc1ccccc12 | inactive
30 | COc1ccc(NC(=O)Nc2cccc3c2O[C@H](CN(C)Cc2ccc(C(F)(F)F)cc2)[C@H](C)CN([C@@H](C)CO)C3=O)cc1 | inactive
31 | CCOc1ccccc1C(N)=O | inactive
32 | C[C@H]1CN([C@@H](C)CO)C(=O)Cc2cc(NC(=O)CCCN(C)C)ccc2O[C@H]1CN(C)Cc1ccc(Oc2ccccc2)cc1 | inactive
33 | C[C@@H]1CCCCO[C@H](CN(C)S(=O)(=O)c2ccc(Cl)cc2)[C@H](C)CN([C@@H](C)CO)C(=O)c2cc(NC(=O)Nc3ccc4c(c3)OCO4)ccc2O1 | active
34 | C[C@H](CO)N1C[C@H](C)[C@@H](CN(C)S(=O)(=O)c2cn(C)cn2)Oc2c(NC(=O)Nc3ccc(F)cc3)cccc2C1=O | inactive
35 | CC(=O)N[C@@H](Cc1ccccc1)C(=O)NN | inactive
36 | COc1ccc(CN(C)C[C@@H]2OCCCC[C@H](C)Oc3ccc(NC(=O)Nc4ccccc4)cc3C(=O)N([C@@H](C)CO)C[C@@H]2C)cc1 | inactive
37 | Cc1noc(C)c1NC(=O)N(C)C[C@H]1OCCCC[C@H](C)Oc2ccc(NC(=O)c3ccccc3)cc2C(=O)N([C@H](C)CO)C[C@@H]1C | inactive
38 | CCCNC(=O)N1C[C@]2(CN(C2)S(=O)(=O)c2ccccc2)c2c(n(c3cc(ccc23)OC)C)[C@H]1CO | active
39 | CN([C@@H](Cc1ccc(OS(=O)(=O)c2cccc3cnccc23)cc1)C(=O)N1CCN(c2ccccc2)CC1)S(=O)(=O)c1cccc2cnccc12 | inactive
40 | C[C@@H]1CN([C@@H](C)CO)C(=O)c2cc(NC(=O)CCN3CCOCC3)ccc2O[C@@H]1CN(C)C(=O)Nc1ccc2c(c1)OCO2 | active
41 | Cc1noc(C)c1NC(=O)Nc1ccc2c(c1)C(=O)N([C@H](C)CO)C[C@H](C)[C@@H](CN(C)Cc1ccc(Cl)c(Cl)c1)OCCCC[C@@H](C)O2 | inactive
42 | Cc1noc(C)c1S(=O)(=O)N(C)C[C@H]1Oc2ccc(NC(=O)CCN3CCOCC3)cc2CC(=O)N([C@@H](C)CO)C[C@H]1C | inactive
43 | Cc1noc(C)c1NC(=O)Nc1ccc2c(c1)C(=O)N([C@H](C)CO)C[C@@H](C)[C@H](CN(C)Cc1ccc(Cl)c(Cl)c1)OCCCC[C@H](C)O2 | inactive
44 | C[C@@H]1CCCCO[C@@H](CN(C)C(=O)C2CCCCC2)[C@@H](C)CN([C@@H](C)CO)C(=O)c2cc(NS(=O)(=O)c3ccc(Cl)cc3)ccc2O1 | inactive

Row | Structure (SMILES) | cytotoxicity call
45 | CC(=O)NCCCC[C@@H]1NC(=O)[C@H]2C[C@@H](C(=O)NCCCC[N+](C)(C)C)[C@@H](c3cccc(OCCO)c3)N2C1=O | inactive
46 | O=C(C[C@@H]1C[C@@H]2c3cc(NC(=O)NC4CCCC4)ccc3O[C@@H]2[C@H](CO)O1)NCc1ccc2c(c1)OCO2 | inactive
47 | CN1C(=O)c2cc(NC(=O)c3ccc(F)c(F)c3)ccc2OC[C@@H]2O[C@@H](CC(=O)N3CCOCC3)CC[C@H]21 | inactive
48 | COc1ccc(NC(=O)N(C)C[C@@H]2OCCCC[C@H](C)Oc3ccc(NS(=O)(=O)c4ccc(F)cc4)cc3C(=O)N([C@@H](C)CO)C[C@@H]2C)cc1 | inactive
49 | C[C@H]1CN([C@@H](C)CO)C(=O)Cc2cc(NC(=O)Nc3ccccc3)ccc2O[C@@H]1CN(C)Cc1ccc(C(F)(F)F)cc1 | active
50 | COc1ccc(NC(=O)N(C)C[C@H]2OCCCC[C@@H](C)Oc3ccc(NS(=O)(=O)c4cccs4)cc3C(=O)N([C@H](C)CO)C[C@H]2C)cc1 | inactive
51 | COc1ccc(cc1)CN1CC[C@]2(CC1)CN([C@@H](CO)c1[nH]c3cc(ccc3c12)OC)C(=O)Nc1ccc(cc1)F | active
52 | C[C@@H]1CN([C@H](C)CO)C(=O)c2cc(NC(=O)C3CCCCC3)ccc2O[C@@H](C)CCCCO[C@@H]1CN(C)C(=O)Nc1cccc2ccccc12 | active
53 | C[C@H](CO)N1C[C@H](C)[C@@H](CN(C)C(=O)Cc2cccnc2)Oc2cc(-c3cncnc3)ccc2S1(=O)=O | inactive
54 | C[C@H]1CN([C@@H](C)CO)C(=O)c2cc(NC(=O)CCCCCC(=O)Nc3ccccc3N)ccc2O[C@@H]1CN(C)C(=O)Nc1cccc2ccccc12 | inactive
55 | C[C@H]1CN([C@@H](C)CO)C(=O)c2cc(NC(=O)Cc3ccccc3)ccc2O[C@H]1CN(C)Cc1ccc(Oc2ccccc2)cc1 | inactive
56 | C[C@H](CO)N1C[C@H](C)[C@H](CN(C)C(=O)Nc2ccc(F)cc2)Oc2ncc(-c3cccc(C(F)(F)F)c3)cc2C1=O | inactive
57 | CC(C)N1C[C@H](C)[C@@H](CN(C)Cc2ccc(Oc3ccccc3)cc2)Oc2c(cccc2-c2nnc(-c3ccncc3)o2)C1=O | inactive
58 | O=C(C[C@@H]1CC[C@H](NS(=O)(=O)c2ccc(F)cc2)[C@@H](CO)O1)N1CCC(Cc2ccccc2)CC1 | inactive
59 | O=C(/C=N/O)Nc1ccccc1C(=O)O | inactive
60 | C[C@H](CO)N1C[C@H](C)[C@H](CN(C)Cc2ccc3c(c2)OCO3)Oc2ccc(NC(=O)C3CC3)cc2CC1=O | inactive
61 | Nc1ccn(C[C@@H](CO)OCP(=O)(O)O)c(=O)n1 | inactive
62 | CC(C)(C)c1cc(NC(=O)Nc2ccc(-c3cn4c(n3)sc3cc(OCCN5CCOCC5)ccc34)cc2)no1 | active
63 | NC(=O)c1ccc[n+](C2OC(COP(=O)([O-])OP(=O)(O)OCC3OC(n4cnc5c(N)ncnc54)C(O)C3O)C(O)C2O)c1 (stereo not drawn) | inactive
64 | C[C@H]1CN([C@@H](C)CO)C(=O)Cc2cc(NS(=O)(=O)c3cccs3)ccc2O[C@@H]1CN(C)Cc1ccc(Cl)c(Cl)c1 | inactive

From the antibiotic and cytotoxicity screens of Wong et al. (2023)
